In the supplement of paper PMC10849652:
About 7,900 targets were measured; listed, in parts, are those with a hit and a random draw of the rest. About 0.6% of all pairs of compound and target were hits.

Assays:
Experiment in all cases: log2 fold change, soluble protein after heating vs DMSO (PISA); higher = thermal stabilisation; K562 cells, 10 uM, 30 min; active = over 0.2 and 3.5 SD of the protein, either way, in both replicates (recomputed)
givinostat = compound: CCN(CC)Cc1ccc2cc(COC(=O)Nc3ccc(C(=O)NO)cc3)ccc2c1 [givinostat]
Method in brief: (§1)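 Soluble protein was quantified by TMTpro 16plex LC-MS/MS after channel sums were equalised. It was obtained as the supernatant after 21,000xg for 90 min from pooled aliquots of K562 cells (2×10^6 cells/mL, 10 μM compound, 30 min) heated for 3 min across 48°C-58°C and extracted in PBS with 0.5% NP-40 at 4°C. Thermal stability values are relative to control samples and come from duplicates. They are given as log2 fold changes.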

[1] = compound: CCn1c(C(=O)N(C2CC2)C2CC2)cc2c3c(ncn3C)c(Nc3cc(C)n(C)n3)nc21
Method in brief: as §1

[2] = compound: CC1=C(C=C(C=C1)NC(=O)C2=CC(=CC=C2)N(C)C)NC(=O)C3=CC=C(C=C3)O
Method in brief: as §1

[3] = compound: CC1=CC=C(C=C1)SC2=C3C=C(SC3=CN=C2)C(=O)N
Method in brief: as §1

[4] = compound: CC1=NC(=CC=C1)C2=C(N=C(N2)C(C)(C)C)C3=CC4=NC=CN=C4C=C3
Method in brief: as §1

Nexturastat A = compound: CCCCN(Cc1ccc(C(=O)NO)cc1)C(=O)Nc1ccccc1 [Nexturastat A]
Method in brief: as §1

vemurafenib = compound: CCCS(=O)(=O)Nc1ccc(F)c(C(=O)c2c[nH]c3ncc(-c4ccc(Cl)cc4)cc23)c1F [vemurafenib]
Method in brief: as §1

[5] = compound: CCCS(=O)(=O)Nc1ccc(F)c(C(=O)c2c[nH]c3ncc(Cl)cc23)c1F
Method in brief: as §1

[6] = compound: CCCc1cc(C)[nH]c(=O)c1CNC(=O)c1cc(-c2ccnc(N3CCN(C)CC3)c2)cc2c1cnn2C(C)C
Method in brief: as §1

barasertib = compound: CCN(CCCOc1ccc2c(Nc3cc(CC(=O)Nc4cccc(F)c4)[nH]n3)ncnc2c1)CCOP(=O)(O)O [barasertib]
Method in brief: as §1

[7] = compound: CC[C@@H]1C(=O)N(C)c2cnc(Nc3ccc(C(=O)NC4CCN(C)CC4)cc3OC)nc2N1C1CCCC1
Method in brief: as §1

volasertib = compound: CC[C@@H]1C(=O)N(C)c2cnc(Nc3ccc(C(=O)N[C@H]4CC[C@H](N5CCN(CC6CC6)CC5)CC4)cc3OC)nc2N1C(C)C [volasertib]
Method in brief: as §1

[8] = compound: CC[C@H](C)N1C=C(C2=C(C=C(C=C21)C3=CN=C(C=C3)N4CCNCC4)C(=O)NCC5=C(C=C(NC5=O)C)C)C
Method in brief: as §1

epoxomicin = compound: CC[C@H](C)[C@@H](C(=O)N[C@@H]([C@@H](C)O)C(=O)N[C@@H](CC(C)C)C(=O)[C@]1(CO1)C)NC(=O)[C@H]([C@@H](C)CC)N(C)C(=O)C [epoxomicin]
Method in brief: as §1

[9] = compound: CN(C)CC(=O)Nc1ccc2[nH]c(=O)c3ccccc3c2c1
Method in brief: as §1

rosiglitazone = compound: CN(CCOC1=CC=C(C=C1)C[C@H]2C(=O)NC(=O)S2)C3=CC=CC=N3 (racemic) [rosiglitazone]
Method in brief: as §1

[10] = compound: CN1C2=C(C3=C1C(=O)N(N=C3)CC4=CC(=CC=C4)N)SC(=C2)S(=O)C
Method in brief: as §1

[11] = compound: CC1=C(C=C(C=C1)NC(=O)C2=CC(=CC=C2)C(C)(C)C#N)NC3=CC4=C(C=C3)N=CN(C4=O)C
Method in brief: as §1

[12] = compound: CCn1cc(-c2ccnc3[nH]c(-c4cccc(CN(C)C)c4)cc23)c(-c2ccc(NC(=O)N(C)C)cc2)n1
Method in brief: as §1

[13] = compound: CN1CCC(CNc2ccc3ncc(-c4cccc(OC(F)(F)F)c4)n3n2)CC1
Method in brief: as §1

Measured: log2 fold change

CPNE5 (UniProt Q9HCH3)
inactive: givinostat -0.005 | [1] 0.132

CCDC82 (UniProt Q8N4S0)
active: volasertib -0.349
inactive: [2] -0.027 | [3] -0.007 | [4] -0.103 | Nexturastat A 0.043 | vemurafenib 0.015 | [5] 0.055 | [6] -0.035 | givinostat -0.074 | barasertib 0.073 | [7] -0.062 | [8] -0.018 | epoxomicin 0.143 | [1] -0.057 | [9] 0.001 | rosiglitazone 0 | [10] -0.069

CD84 (UniProt Q9UIB8)
inactive: [11] -0.181 | Nexturastat A 0.096 | givinostat 0.006 | epoxomicin -0.009 | [1] 0.111 | [10] -0.077

CAV2 (UniProt P51636)
Chain of UniProt P51636 (P51636 whole entry, looked up): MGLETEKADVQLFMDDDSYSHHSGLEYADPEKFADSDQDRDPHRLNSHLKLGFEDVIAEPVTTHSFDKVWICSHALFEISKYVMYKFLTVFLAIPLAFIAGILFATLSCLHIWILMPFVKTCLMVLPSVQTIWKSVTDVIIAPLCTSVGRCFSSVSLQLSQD
inactive: [11] -0.164 | [3] -0.018 | [4] 0.078 | [5] 0.087 | [6] 0.001 | givinostat 0.137 | barasertib 0.175 | volasertib -0.098 | [8] -0.032 | [1] -0.059 | [12] -0.036 | rosiglitazone -0.076 | [10] 0.01 | [13] 0.074

CNOT4 isoform 9 (UniProt O95628)
Chain of UniProt O95628 (O95628 whole entry, looked up): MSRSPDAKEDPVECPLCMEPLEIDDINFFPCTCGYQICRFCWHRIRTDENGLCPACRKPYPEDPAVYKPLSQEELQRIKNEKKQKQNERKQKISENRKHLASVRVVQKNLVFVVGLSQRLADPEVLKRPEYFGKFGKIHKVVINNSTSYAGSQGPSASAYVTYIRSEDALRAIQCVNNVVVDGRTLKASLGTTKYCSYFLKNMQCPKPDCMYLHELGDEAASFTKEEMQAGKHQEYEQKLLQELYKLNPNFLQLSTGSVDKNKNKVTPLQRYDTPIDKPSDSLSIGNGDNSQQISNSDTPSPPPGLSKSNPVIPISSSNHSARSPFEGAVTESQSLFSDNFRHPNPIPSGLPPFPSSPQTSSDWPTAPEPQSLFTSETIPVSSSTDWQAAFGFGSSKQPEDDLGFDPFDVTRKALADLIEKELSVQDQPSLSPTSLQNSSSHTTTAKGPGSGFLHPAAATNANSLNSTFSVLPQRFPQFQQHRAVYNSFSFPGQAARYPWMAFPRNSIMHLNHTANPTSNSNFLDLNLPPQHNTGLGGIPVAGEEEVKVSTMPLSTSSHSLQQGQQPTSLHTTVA
inactive: [2] -0.034 | [3] 0.003 | [4] 0.017 | vemurafenib -0.059 | [5] 0.006 | [6] -0.171 | givinostat 0.053 | barasertib 0.015 | [7] 0.198 | volasertib -0.006 | [8] -0.046 | [1] 0.017 | [12] -0.095 | [9] 0.046 | rosiglitazone -0.022 | [10] -0.105 | [13] 0.072

COMMD3-BMI1 (UniProt R4GMX3)
inactive: [11] -0.002 | [3] -0.126 | Nexturastat A 0.03 | volasertib 0.038 | [8] 0.062 | epoxomicin 0.026 | [12] 0.006 | [13] -0.105
active: [5] -0.426

CLN5 (UniProt O75503)
Chain of UniProt O75503 (O75503 whole entry, looked up): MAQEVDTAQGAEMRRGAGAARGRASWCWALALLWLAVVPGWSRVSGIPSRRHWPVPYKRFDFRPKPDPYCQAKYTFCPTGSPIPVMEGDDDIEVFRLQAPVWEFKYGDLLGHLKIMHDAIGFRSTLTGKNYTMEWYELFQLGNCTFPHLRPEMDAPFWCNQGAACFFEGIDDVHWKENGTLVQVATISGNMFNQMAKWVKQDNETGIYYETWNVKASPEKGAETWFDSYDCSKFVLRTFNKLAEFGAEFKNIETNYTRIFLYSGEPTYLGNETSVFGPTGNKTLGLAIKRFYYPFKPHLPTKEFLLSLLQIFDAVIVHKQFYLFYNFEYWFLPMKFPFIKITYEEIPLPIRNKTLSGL
active: volasertib -1.25 | [13] -0.834
inactive: [11] 0.031 | [3] 0.058 | [4] 0.068 | Nexturastat A 0.012 | [5] 0.104 | [6] -0.54 | givinostat -0.17 | barasertib 0.06 | [8] -0.001 | epoxomicin 0.014 | [1] 0.416 | [12] -0.183 | rosiglitazone -0.025 | [10] 0.139

CNN3 (UniProt Q15417)
active: volasertib -0.368
inactive: [11] 0.014 | [3] 0.064 | Nexturastat A 0.015 | vemurafenib 0.034 | [5] 0.07 | [6] -0.018 | givinostat 0.073 | barasertib 0.047 | [7] -0.08 | [8] 0.072 | epoxomicin 0.066 | [1] 0.005 | [12] 0.008 | [9] 0.106 | rosiglitazone 0.058 | [10] -0.018 | [13] -0.055

CLASP2 (UniProt O75122)
Chain of UniProt O75122 (O75122 whole entry, looked up): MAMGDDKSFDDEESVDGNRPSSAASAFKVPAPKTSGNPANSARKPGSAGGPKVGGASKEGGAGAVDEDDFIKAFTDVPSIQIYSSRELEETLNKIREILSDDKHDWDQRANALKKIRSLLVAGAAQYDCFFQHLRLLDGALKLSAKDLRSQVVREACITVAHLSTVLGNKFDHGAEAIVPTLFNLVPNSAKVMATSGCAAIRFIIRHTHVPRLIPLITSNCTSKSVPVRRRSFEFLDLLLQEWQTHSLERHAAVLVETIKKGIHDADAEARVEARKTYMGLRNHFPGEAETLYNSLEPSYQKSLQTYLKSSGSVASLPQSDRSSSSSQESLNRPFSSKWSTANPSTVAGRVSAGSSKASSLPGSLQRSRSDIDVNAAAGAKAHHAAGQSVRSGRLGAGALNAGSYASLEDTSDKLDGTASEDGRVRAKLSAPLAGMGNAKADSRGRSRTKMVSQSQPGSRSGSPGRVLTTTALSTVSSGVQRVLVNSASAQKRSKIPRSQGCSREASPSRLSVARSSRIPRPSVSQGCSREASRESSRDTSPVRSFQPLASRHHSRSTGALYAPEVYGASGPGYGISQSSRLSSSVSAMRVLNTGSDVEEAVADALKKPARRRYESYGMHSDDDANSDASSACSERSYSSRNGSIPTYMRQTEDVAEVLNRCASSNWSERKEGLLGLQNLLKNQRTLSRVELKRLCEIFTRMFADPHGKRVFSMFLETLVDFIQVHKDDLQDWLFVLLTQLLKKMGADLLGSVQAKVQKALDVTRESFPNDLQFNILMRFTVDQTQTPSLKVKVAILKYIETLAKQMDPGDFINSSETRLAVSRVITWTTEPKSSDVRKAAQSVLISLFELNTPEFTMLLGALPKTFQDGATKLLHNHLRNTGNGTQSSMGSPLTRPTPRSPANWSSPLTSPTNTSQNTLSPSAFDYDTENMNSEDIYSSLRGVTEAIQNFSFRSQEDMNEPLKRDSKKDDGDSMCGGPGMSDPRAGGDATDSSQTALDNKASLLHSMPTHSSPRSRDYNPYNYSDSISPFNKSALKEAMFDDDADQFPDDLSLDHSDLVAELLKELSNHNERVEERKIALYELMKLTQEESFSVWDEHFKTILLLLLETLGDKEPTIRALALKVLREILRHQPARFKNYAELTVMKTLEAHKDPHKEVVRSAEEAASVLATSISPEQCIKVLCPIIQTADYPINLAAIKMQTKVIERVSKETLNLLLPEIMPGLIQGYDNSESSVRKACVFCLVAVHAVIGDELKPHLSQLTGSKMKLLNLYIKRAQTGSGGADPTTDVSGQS
inactive: [2] -0.286 | [3] -0.103 | [4] 0.065 | [5] -0.068 | [6] -0.017 | givinostat 0.031 | barasertib 0.031 | [7] -0.104 | volasertib -0.123 | [8] 0.083 | [1] -0.038 | rosiglitazone 0.166

CREB3L2 (UniProt Q70SY1)
Chain of UniProt Q70SY1 (Q70SY1 whole entry, looked up): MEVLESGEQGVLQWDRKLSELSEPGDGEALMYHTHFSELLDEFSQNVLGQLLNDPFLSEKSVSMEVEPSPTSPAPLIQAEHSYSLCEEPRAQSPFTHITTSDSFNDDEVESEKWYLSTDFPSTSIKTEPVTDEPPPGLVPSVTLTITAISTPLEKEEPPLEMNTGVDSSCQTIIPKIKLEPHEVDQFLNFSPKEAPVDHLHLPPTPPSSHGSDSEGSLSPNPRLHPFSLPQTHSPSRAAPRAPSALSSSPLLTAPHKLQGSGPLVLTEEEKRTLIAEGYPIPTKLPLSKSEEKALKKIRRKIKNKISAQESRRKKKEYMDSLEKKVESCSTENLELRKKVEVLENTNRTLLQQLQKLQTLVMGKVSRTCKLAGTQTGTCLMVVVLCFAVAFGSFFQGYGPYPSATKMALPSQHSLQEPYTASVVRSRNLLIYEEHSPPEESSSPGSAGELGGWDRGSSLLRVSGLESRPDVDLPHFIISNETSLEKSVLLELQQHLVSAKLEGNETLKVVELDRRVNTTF
inactive: [2] 0.085 | [4] -0.23 | vemurafenib -0.036 | [6] 0.154 | givinostat 0.436 | barasertib 0.081 | [8] 0.067 | epoxomicin 0.035 | [1] -0.125 | [9] 0.069 | rosiglitazone -0.031
active: Nexturastat A 0.706

CLCN5 isoform 2 (UniProt P51795)
Chain of UniProt P51795 (P51795 whole entry, looked up): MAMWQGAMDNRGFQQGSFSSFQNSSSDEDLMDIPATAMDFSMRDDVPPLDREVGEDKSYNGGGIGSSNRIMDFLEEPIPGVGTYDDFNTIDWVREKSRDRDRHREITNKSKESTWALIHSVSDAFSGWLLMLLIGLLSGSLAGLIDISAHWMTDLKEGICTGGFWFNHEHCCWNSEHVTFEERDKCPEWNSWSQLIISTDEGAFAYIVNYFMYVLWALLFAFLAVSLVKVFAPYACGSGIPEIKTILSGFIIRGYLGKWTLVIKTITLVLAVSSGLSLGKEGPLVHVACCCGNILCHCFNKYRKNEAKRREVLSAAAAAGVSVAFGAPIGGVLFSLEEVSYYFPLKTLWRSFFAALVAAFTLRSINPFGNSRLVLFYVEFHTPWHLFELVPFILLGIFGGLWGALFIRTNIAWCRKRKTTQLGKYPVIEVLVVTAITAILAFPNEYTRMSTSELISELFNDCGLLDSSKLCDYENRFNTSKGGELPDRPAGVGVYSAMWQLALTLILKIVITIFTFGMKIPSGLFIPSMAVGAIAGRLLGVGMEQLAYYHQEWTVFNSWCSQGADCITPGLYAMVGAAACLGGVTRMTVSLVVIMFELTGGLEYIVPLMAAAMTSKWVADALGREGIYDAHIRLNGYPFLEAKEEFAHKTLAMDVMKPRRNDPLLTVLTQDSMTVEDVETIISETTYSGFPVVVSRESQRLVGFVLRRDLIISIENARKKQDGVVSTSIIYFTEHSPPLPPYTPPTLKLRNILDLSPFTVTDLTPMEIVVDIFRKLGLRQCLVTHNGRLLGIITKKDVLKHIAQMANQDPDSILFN
inactive: [2] 0.052 | [4] -0.016 | vemurafenib 0.029 | givinostat 0.022 | [7] -0.299 | [8] 0.151 | [1] 0.002 | [12] 0.172 | [9] 0.046 | [10] 0.098 | [13] -0.267

CRLS1 (UniProt Q9UJA2)
Chain of UniProt Q9UJA2 (Q9UJA2 whole entry, looked up): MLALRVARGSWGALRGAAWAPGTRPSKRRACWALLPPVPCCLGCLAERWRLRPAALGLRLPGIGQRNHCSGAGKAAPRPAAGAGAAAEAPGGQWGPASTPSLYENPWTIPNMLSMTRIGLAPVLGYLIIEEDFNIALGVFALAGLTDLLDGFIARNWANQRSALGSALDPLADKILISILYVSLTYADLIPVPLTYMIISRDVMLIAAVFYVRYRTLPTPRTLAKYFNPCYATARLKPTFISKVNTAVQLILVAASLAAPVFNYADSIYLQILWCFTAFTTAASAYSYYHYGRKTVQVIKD
inactive: [3] 0.064 | [4] -0.014 | vemurafenib 0.033 | [5] 0.117 | [6] -0.074 | givinostat -0.108 | [7] 0.029 | volasertib 0.026 | [8] 0.001 | [1] -0.024 | [12] 0.052 | [9] -0.024 | [10] -0.006 | [13] 0.09
active: [11] 0.337

CCND3 (UniProt P30281)
Chain of UniProt P30281 (P30281 whole entry, looked up): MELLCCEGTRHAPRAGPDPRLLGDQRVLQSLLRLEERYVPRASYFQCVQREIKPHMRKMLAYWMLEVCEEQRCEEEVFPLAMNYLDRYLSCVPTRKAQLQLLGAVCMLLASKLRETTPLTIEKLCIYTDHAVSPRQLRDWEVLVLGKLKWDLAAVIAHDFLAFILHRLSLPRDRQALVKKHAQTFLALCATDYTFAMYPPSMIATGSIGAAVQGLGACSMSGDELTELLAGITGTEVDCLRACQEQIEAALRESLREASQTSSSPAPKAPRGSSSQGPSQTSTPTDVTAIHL
active: epoxomicin 0.363
inactive: [2] 0.046 | [3] 0.063 | Nexturastat A -0.004 | vemurafenib -0.077 | [5] -0.028 | [6] -0.062 | givinostat 0.021 | barasertib 0.079 | [7] -0.085 | volasertib 0.102 | [1] -0.003 | [12] -0.021 | [9] -0.022 | rosiglitazone -0.025 | [10] 0.063 | [13] -0.175

CLN3 (UniProt Q13286)
Chain of UniProt Q13286 (Q13286 whole entry, looked up): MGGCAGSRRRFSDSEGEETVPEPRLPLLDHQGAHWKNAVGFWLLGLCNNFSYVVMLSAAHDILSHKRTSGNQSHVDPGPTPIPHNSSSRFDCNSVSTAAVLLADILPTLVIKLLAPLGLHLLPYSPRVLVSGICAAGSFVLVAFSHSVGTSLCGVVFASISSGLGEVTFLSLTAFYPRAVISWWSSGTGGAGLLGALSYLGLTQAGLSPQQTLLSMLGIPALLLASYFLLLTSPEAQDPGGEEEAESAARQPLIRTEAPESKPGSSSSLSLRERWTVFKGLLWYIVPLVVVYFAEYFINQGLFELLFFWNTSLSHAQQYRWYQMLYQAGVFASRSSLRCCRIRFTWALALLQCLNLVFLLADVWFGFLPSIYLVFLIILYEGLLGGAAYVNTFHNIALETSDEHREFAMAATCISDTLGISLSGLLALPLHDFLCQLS
inactive: [2] 0.004 | [3] -0.025 | [4] -0.093 | Nexturastat A -0.039 | vemurafenib 0.147 | [5] -0.119 | [6] -0.09 | givinostat 0.02 | barasertib -0.027 | [7] -0.003 | volasertib 0.055 | [8] -0.038 | epoxomicin 0.09 | [1] -0.008 | [9] -0.001 | rosiglitazone -0.002 | [10] 0.074

CD68 (UniProt P34810)
inactive: [11] 0.037 | [6] -0.06 | givinostat -0.091 | barasertib -0.313 | [1] 0.091 | rosiglitazone 0.104
